Assay outcomes as filed in PubChem BioAssay.
GluA2 TARP mod: GluA2-stargazin AMPA receptor complex modulation. 40,000 compounds, 3.5% hits. HEK293 GluA2+stargazin, membrane potential dye (FDSS), glutamate EC50; hits were called plate by plate, in both directions. calls only at 30 µM;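 active = any of four per-well response measures lying three or more SD from its plate-wide compound average, in either direction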
Target sequence (O88602 whole entry, looked up): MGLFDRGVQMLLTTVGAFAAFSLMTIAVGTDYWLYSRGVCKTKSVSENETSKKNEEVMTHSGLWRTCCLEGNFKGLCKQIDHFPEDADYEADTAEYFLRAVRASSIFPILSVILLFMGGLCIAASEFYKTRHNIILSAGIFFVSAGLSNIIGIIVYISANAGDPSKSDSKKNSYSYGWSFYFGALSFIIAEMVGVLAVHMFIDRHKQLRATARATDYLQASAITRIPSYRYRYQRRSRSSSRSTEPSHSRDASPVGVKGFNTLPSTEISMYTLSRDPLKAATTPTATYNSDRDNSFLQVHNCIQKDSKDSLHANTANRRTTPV
Target sequence (P19491 whole entry, looked up): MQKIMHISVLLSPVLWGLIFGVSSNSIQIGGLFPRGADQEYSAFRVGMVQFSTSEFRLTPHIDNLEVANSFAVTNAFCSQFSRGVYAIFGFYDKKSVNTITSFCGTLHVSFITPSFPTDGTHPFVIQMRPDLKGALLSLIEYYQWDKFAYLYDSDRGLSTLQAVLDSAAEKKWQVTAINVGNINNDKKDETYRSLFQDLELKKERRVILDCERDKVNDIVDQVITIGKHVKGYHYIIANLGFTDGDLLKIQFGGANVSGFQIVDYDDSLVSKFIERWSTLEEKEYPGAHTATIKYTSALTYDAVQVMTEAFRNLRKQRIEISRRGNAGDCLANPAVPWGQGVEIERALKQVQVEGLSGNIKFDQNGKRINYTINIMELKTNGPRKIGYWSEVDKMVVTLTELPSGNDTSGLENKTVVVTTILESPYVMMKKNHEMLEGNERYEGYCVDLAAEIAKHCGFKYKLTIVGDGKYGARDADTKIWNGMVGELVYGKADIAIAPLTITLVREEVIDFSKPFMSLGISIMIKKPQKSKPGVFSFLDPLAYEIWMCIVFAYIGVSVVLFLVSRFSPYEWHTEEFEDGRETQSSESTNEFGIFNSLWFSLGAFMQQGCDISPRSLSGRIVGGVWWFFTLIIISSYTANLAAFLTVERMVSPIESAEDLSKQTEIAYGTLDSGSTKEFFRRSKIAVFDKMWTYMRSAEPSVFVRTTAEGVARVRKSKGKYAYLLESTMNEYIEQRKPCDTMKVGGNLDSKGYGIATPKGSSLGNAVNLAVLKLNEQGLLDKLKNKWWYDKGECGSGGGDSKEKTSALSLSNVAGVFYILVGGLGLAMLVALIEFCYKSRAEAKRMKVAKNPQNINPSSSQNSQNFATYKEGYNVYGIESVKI
GIRK2 activator: Activates human GIRK2-containing potassium channels. P48051. HEK293 GIRK2/NPY4 cells, thallium flux fluorescence. activation (% efficacy), % for hits at 37.5 µM. 34,000 tested, under 10 active. AID 1259324;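 active = primary screen hit, no activity in plain HEK293 cells, and in GIRK2-only cells above 5% efficacy rising with concentration; inactive = the rest, including fluorescent compounds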;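 also: efficacy is normalized control-subtracted fluorescence 15 s after thallium addition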
Active calls of the source: *; ! = not confirmed by another sample. This is one part of a sample in which hits are shown more often than they occur.

For CCCCN1CC(c2nc3ccccc3n2Cc2ccc(Cl)cc2)CC1=O (centres undefined) the results were GluA2 TARP mod inactive.
For CCOc1cn(-c2ccc(F)cc2)nc1C(=O)N1CCN(c2ccccc2)CC1 the results were GluA2 TARP mod inactive and GIRK2 activator inactive.
For O=C(NCC(c1ccc(F)cc1)N1CCOCC1)NC1CCCCC1 (centres undefined) the results were GluA2 TARP mod inactive.
`COC(=O)c1ccc2occ(-c3oc4ccc(C(=O)OC)cc4c3O)c2c1` gave GluA2 TARP mod active and GIRK2 activator inactive.
`O=C(Nc1ccc2c(c1)CN(C(=O)C1CC1)CC2)c1ccc2nsnc2c1` gave GluA2 TARP mod active and GIRK2 activator inactive.
`CC(C)(C)n1ncc2c(=O)n(NC(=O)c3cc([N+](=O)[O-])ccc3Cl)cnc21` gave GluA2 TARP mod inactive and GIRK2 activator inactive.
`Cc1ccc(Oc2ccc(N(C)C(=O)c3cc4ccccc4oc3=O)cc2)nn1` gave GluA2 TARP mod inactive and GIRK2 activator inactive.
Screening CCOc1cc(/C=C2\SC(=S)N(c3ccccc3Br)C2=O)ccc1O returned GluA2 TARP mod inactive.
`O=C(CCc1csc(NS(=O)(=O)c2ccc(F)cc2)n1)Nc1ccc(Cl)cc1` gave GluA2 TARP mod active and GIRK2 activator inactive.
For CCCN(CCC)S(=O)(=O)c1cccc([N+](=O)[O-])c1 the results were GluA2 TARP mod inactive.
For Cc1ccc(C)c(-c2csc(NC(=O)c3ccc(S(=O)(=O)C(C)C)cc3)n2)c1 the results were GluA2 TARP mod inactive.
Screening COc1cccc(C(=O)NCCS(=O)(=O)N2CCOCC2)c1 returned GluA2 TARP mod inactive.
`OC(COCCOc1ccccc1Br)CSc1ccccn1` (centres undefined) gave GIRK2 activator inactive.
O=C(NCC(O)(c1ccccc1)C(F)(F)F)C1COc2ccccc2O1 (centres undefined) was read as GluA2 TARP mod inactive and GIRK2 activator inactive.
Screening COc1cc(-c2nnc(NC(=O)c3cc(C)n(C)n3)o2)cc(OC)c1OC returned GluA2 TARP mod active and GIRK2 activator inactive.
For CC(C)S(=O)(=O)c1ccc(CC(=O)NCC2CCN(C(=O)c3cccn(C)c3=O)CC2)cc1 the results were GluA2 TARP mod inactive and GIRK2 activator inactive.
Screening CCc1c(C)nc(SCc2nc(-c3ccccc3)oc2C)[nH]c1=O returned GIRK2 activator inactive.
For CCOc1ccc2ccccc2c1C(=O)NCCOc1ccccc1 the results were GluA2 TARP mod active and GIRK2 activator inactive.
For Cc1ccc(NC(=O)CN2CCC(c3nnc(C(C)C)o3)CC2)cc1Cl the results were GluA2 TARP mod inactive and GIRK2 activator inactive.
`COc1ccc(N=Cc2c(NCCO)nc3c(C)cccn3c2=O)cc1` gave GluA2 TARP mod active and GIRK2 activator inactive.
Screening CC1=NN(c2ccccc2)C(=O)C1C(=O)c1ccc(S(=O)(=O)N2CCCCC2)cc1 (centres undefined) returned GluA2 TARP mod inactive and GIRK2 activator inactive.
CCN(CC)C(=O)Cn1cc(C(=O)C(=O)N(Cc2ccccc2)C(C)C)c2ccccc21 was read as GluA2 TARP mod active.
For COc1cc(C)ccc1NC(=O)CSc1nnc2ccc(C(=O)Nc3ccc(C)cc3)cn12 the results were GluA2 TARP mod inactive and GIRK2 activator inactive.
For CSc1ccccc1NC(=O)C(=O)NCC1CCN(Cc2cc(C)oc2C)CC1 the results were GluA2 TARP mod active and GIRK2 activator inactive.
For CCN(C1CCCCC1)S(=O)(=O)c1cc(C(C)C)c(C)cc1OC the results were GluA2 TARP mod active.
CSc1ccccc1NC(=O)C(=O)NCCc1ccc(Cl)cc1 was read as GluA2 TARP mod active and GIRK2 activator inactive.
COc1ccc(NC(=O)CSC2=NC(C)(C)N=C2c2ccccc2)cc1OC was read as GluA2 TARP mod inactive and GIRK2 activator inactive.
COc1ccc(S(=O)(=O)NCC(O)c2ccsc2)c(C)c1 (centres undefined) was read as GluA2 TARP mod inactive and GIRK2 activator inactive.
`O=C(N1CCN(c2ccc(-c3ccccc3)nn2)CC1)C(F)(F)F` gave GluA2 TARP mod inactive and GIRK2 activator inactive.
Screening COc1cccc(-c2cc(CC(=O)NCCCN3CCOCC3)no2)c1 returned GluA2 TARP mod active and GIRK2 activator inactive.
Screening CCOC(=O)c1ccccc1NC(=O)CN1CCC(c2nnc(-c3ccco3)o2)CC1 returned GluA2 TARP mod active and GIRK2 activator inactive.
Screening O=C(Cc1ccccc1)Nc1nnc(-c2ccc(Br)s2)o1 returned GluA2 TARP mod inactive and GIRK2 activator inactive.
For CCn1nc(C(=O)Nc2nc3c(Cl)c(Cl)ccc3s2)cc1C the results were GIRK2 activator inactive.
